# This is a sample that favours compounds with a hit; in the whole collection about 9.9% have one here.
# HPGD inh: qHTS Assay for Inhibitors of HPGD (15-Hydroxyprostaglandin Dehydrogenase). 15-hydroxyprostaglandin dehydrogenase [NAD(+)] (Homo sapiens), P15428. purified HPGD, NADH fluorescence kinetic, PGE2 substrate. Potency, µM, without a hit: at the top dose activity change, negative = inhibition, usual class: inhibitors. actives 4.3% (n = 150,000). AID 894, 2007; active means well fitted inhibition curve with a large enough effect, not every such curve was filed as active; inconclusive means small, poorly fitted or top-dose-only effect, or another doubt; inactive means no such curve, though single readings can be large or run the other way
# Target sequence (P15428 whole entry, looked up): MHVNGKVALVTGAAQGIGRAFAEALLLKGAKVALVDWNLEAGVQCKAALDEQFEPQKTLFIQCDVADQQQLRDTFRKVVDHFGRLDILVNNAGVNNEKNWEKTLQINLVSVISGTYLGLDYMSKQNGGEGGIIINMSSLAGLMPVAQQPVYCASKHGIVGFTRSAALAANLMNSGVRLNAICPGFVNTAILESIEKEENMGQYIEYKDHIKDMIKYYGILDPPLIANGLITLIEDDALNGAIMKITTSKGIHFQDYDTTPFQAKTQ
#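 NADH formation kinetics: reaction with 30 uM PGE2 and 1 mM NAD+ (final), 20 nM enzyme, Tris-HCl pH 8 with Tween 20, after 15 min compound preincubation at room temperature. Fluorescence change, last versus first of five reads.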
# Tau fibril FP: qHTS for Inhibitors of Tau Fibril Formation, Fluorescence Polarization. Microtubule-associated protein tau (Homo sapiens), P10636. K18 P301L tau heparin fibrillization, Alexa594 FP, 6 h. Potency, µM (series often up to 57.7 µM), for the others: at the highest dose activity, negative = inhibition, hits mostly inhibitors. actives 0.39% (n = 280,000); further: nearly all actives have a fitted effect of over 55% in size
#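 Recombinant K18 P301L […], labeled with Alexa 594 at 0.24 uM over 15 uM unlabeled; heparin inducer 20 uM final; 37 C, 6 hr; FP endpoint.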
# JMJD2E inh: qHTS Assay for Inhibitors of Human Jumonji Domain Containing 2E (JMJD2E); JMJD2E catalytic domain, FDH-coupled NADH fluorescence (FDH is formaldehyde dehydrogenase); actives 1.6% (n = 230,000); Lysine-specific demethylase 4E (Homo sapiens), B2RXH2; Potency, µM (titrated, usually from 57.1 µM), without a hit: at the top dose activity change, negative = inhibition, most hits filed as inhibitors; active means well fitted inhibition curve with a large enough effect, not every such curve was filed as active; inconclusive means small, poorly fitted or top-dose-only effect, or another doubt; inactive means no such curve, though single readings can be large or run the other way;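 further: 0% = wells with enzyme and -100% = buffer wells without enzyme; nearly all actives have a fitted effect of over 50% in size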
# Target sequence (B2RXH2 1-337 limits assumed): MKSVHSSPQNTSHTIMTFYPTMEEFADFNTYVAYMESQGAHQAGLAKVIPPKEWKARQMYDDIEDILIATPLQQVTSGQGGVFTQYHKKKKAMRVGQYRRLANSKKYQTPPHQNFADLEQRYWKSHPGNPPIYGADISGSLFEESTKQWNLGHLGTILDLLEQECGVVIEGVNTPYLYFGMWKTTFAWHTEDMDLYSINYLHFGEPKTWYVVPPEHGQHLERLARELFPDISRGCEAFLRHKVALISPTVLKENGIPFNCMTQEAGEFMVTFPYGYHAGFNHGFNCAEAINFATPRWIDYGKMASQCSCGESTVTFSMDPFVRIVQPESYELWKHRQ
# Tau fluor counter: Counterscreen qHTS for Inhibitors of Tau Fibril Formation, Fluorescence Polarization; actives 0.93% (n = 280,000); tau K18 P301L Alexa594 fluorescence, heparin fibrillization; Potency, µM (series often up to 57.7 µM), for the others: at the highest dose activity change, negative = decrease; further: nearly all actives have a fitted effect of over 55% in size
#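 Human K18 P301L tau (15 uM unlabeled plus 0.24 uM Alexa 594-labeled, final) in 100 mM sodium acetate pH 7 was mixed with compound and 20 uM heparin and incubated 6 hr at 37 C.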
# Tau fibril ThT: qHTS for Inhibitors of Tau Fibril Formation, Thioflavin T Binding; Microtubule-associated protein tau (Homo sapiens), P10636; recombinant tau K18 P301L, heparin-induced fibrillization, ThT fluorescence; Potency, µM (series often up to 57.4 µM), for inactives: at the highest dose activity, negative = inhibition, actives largely listed as inhibitors; actives 2.1% (n = 270,000); AID 1460, 2008; further: nearly all actives have a fitted effect of over 55% in size
#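 Using a mix of unlabeled (15 uM) and Alexa 594-labeled (0.24 uM) tau K18 P301L, heparin-triggered fibrillization over 6 hr at 37 C was scored by ThT fluorescence.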
# ALDH1A1 inh: qHTS Assay for Inhibitors of Aldehyde Dehydrogenase 1 (ALDH1A1); Purified ALDH1A1, NADH fluorescence, propionaldehyde substrate; Potency, µM (top dose mostly 75.3 µM), for the others: at the top dose activity, negative = inhibition, hits mostly inhibitors; actives 7.3% (n = 220,000); AID 1030, 2008; active means well fitted inhibition curve with a large enough effect, not every such curve was filed as active; inconclusive means small, poorly fitted or top-dose-only effect, or another doubt; inactive means no such curve, though single readings can be large or run the other way;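 further: plate controls were no enzyme wells and a reference inhibitor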
# Active calls of the source: *; ? = inconclusive; / = no result shown; [ ] = dose if it differs, or a comment. Unless noted, the call rests on the fitted dose curve; in most records, active means well fitted curve in the direction sought with a large enough effect; inconclusive means small, poorly fitted or top-dose-only effect, or another doubt; inactive means no such curve, though single readings can be large; an effect the other way counts as inactive or inconclusive. Unless noted, on the % scale 0 is the no-effect control and ±100 the full control effect; potency means the concentration at half of the fitted maximal effect.
SMILES,HPGD inh,Tau fibril FP,JMJD2E inh,Tau fluor counter,Tau fibril ThT,ALDH1A1 inh
O=C(COC(=O)Cc1c(Cl)cccc1Cl)Nc1ccc(OC(F)(F)F)cc1,-8%,?,5%,-26%,-6%,8%
CCOCCOC(=O)c1[nH]c2c(c1C)C(=O)CC(c1ccc(N(C)C)cc1)C2 (centres undefined),-12%,7%,0%,-20%,?,13µM*
CC1(C)N=C(SCC(=O)Nc2ccccc2)C(c2ccc(Cl)cc2)=N1,0%,-2%,0%,-23%,?,-4%
CC(=O)Nc1c(C(N)=O)oc2ccc(Cl)cc12,/,-9%,?,-21%,/,/
C[C@@H]1CCCN(CP(=O)(c2ccccc2)c2ccccc2)C1,-8%,/,/,/,/,2%[13.5 µM]
CCCCCCCCC#CCC#CCC#CCCCC(=O)O,-16%,-5%,0%,-3%,-8%,3%
COC(=O)CCC(=O)OC1(C)C(=O)C2=CN(c3ccc(OC)cc3)C(c3ccc(OC)cc3)=CC2=C(Br)C1=O (centres undefined),-8%,4%[11.6 µM],-18%[11.4 µM],-18%[11.6 µM],-17%[11.5 µM],?
O=C(CCNS(=O)(=O)c1cccc2nonc12)NC1CCCCCC1,/,-3%,-2%,-8%,-7%,25µM*
N#Cc1ccc(NC(=O)Cn2c3[n+](c4ccc(C(F)(F)F)cc42)CCCCC3)cc1,/,-15%,25µM*,-3%,8%,-19%
O[C@@H](c1ccccc1)C1CCN(CCc2ccccc2)CC1,0%,-1%,?,-6%,-6%,-3%
COc1ccc(C(=O)Nc2ccc(C)c(S(=O)(=O)N3CCCCCC3)c2)cc1,/,?,?,?,-8%,?
CCOC(=O)c1[nH]c(COC(=O)C2CC(=O)N(Cc3ccccc3)C2)c(C(=O)OCC)c1C (centres undefined),28µM*,-1%,1%,-1%,-14%,40µM*
Cn1c(=O)c2c(O)c(Cc3ccccc3)c(=O)[nH]c2n(C)c1=O,-13%,6%,-16%,-7%,12%,14µM*
COc1cc(CN2CCNC(=O)C2CC(=O)N2CCc3ccccc3C2)cc(OC)c1 (centres undefined),/,1%,?,6%,-17%,25µM*
Cc1cccc(CS(=O)(=O)c2ncc(Cl)c(C(=O)Nc3nc4ccc(F)cc4s3)n2)c1,/,-9%,/,-23%,10µM*,/
O=C1c2ccccc2S(=O)(=O)N1CC1CC(c2ccccc2Cl)=NO1 (centres undefined),14µM*,-10%,2%,?,-12%,13µM*
O=C(O)c1cccc(Cn2c(Cl)c(/C=N/Nc3ccccc3)sc2=O)c1,/,?,-24%,?,18µM*,22µM*
CCn1cc(C(=O)N(CCC(C)C)c2c(N)n(Cc3ccccc3)c(=O)[nH]c2=O)c(=O)c2ccc(C)nc21,/,2%,5%,5%,-4%,4%
CCCS(=O)(=O)c1c(S(=O)(=O)CCC)c2cc(CC)ccn2c1C(=O)c1ccc(Cl)cc1,/,-3%,/,-3%,-1%,/
COc1ccc(C)cc1-n1nnnc1SCC1CCCCO1 (centres undefined),-21%,3%,-4%,-2%,5%,32µM*
N/C(=N\OC(=O)N1c2ccccc2Sc2ccccc21)c1ccccc1,18µM*,14%,0%,?,?,8%
CCN(CC)S(=O)(=O)c1ccc2[nH]c(=O)cc(C(=O)Nc3ccc(C)c(S(=O)(=O)N(CC)CC)c3)c2c1,-12%,?,1%,?,-15%,?
COCCn1c(SCc2nnc(-c3ccccc3)o2)nc2sc3c(c2c1=O)CCC3,7.1µM*,1%,-2%,-3%,-13%,-8%
Cc1ccc(-n2ncc3c(Nc4ccc5c(c4)OCCO5)ncnc32)cc1Cl,/,-15%,/,?,?,/
CN(C)c1ccc(/C=C/C(=O)c2ccccc2O)cc1,/,?,-13%,?,4µM*,-6%
SMILES,HPGD inh,Tau fibril FP,JMJD2E inh,Tau fluor counter,Tau fibril ThT,ALDH1A1 inh
O=C(c1ccco1)N1CCN(C(=O)c2cccc3c2C(=O)N(C2CCCCC2)C3)CC1,-1%,-4%,-6%,-1%,-5%,10µM*
COC(=O)C1=C(C)OC(N)=C(C#N)C1c1ccccc1 (centres undefined),-22%,2%,6%,1%,8%,?
CC(C)(C)C(=O)Nc1nc(=S)ss1,32µM*,?,10%,-11%,?,5.6µM*
CCc1ccc(NC(=O)Cn2c(=O)oc3cc(S(=O)(=O)N4CCCCCC4)ccc32)cc1,/,-14%,/,-25%,9%,/
CC(C)Sc1nc2c(c(=O)[nH]c(=O)n2C)n1Cc1ccc(Cl)cc1,?,-1%,-5%,1%,-4%,35µM*
CCOC(=O)c1c(C)[nH]c(C)c1S(=O)(=O)N1CCCC(C(=O)Nc2ccc(C)c(N(C)C)c2)C1 (centres undefined),/,2%,/,?,-15%,/
COc1ccc(NC(=O)NC23CC4(C)CC(C)(CC(C)(C4)C2)C3)cc1OC,-4%,4%,-4%,13µM*[quencher],?,8%
C=CCN1C(c2ccc(Br)cc2)=CS/C1=C(/C#N)c1nnc(N2CCOCC2)n1-c1ccccc1,6%,-10%,?,-21%,?,3.2µM*
C/C(CCc1oc2ccc(Br)cc2c1-c1ccc(C)o1)=N/O,20µM*,-19%,-4%,-23%,?,?
CCN=c1scc(-c2ccco2)n1/N=C/c1ccc(O)cc1,?,8%,-17%,14µM*[quencher],7.1µM*,20µM*
COc1ccccc1NC(=O)c1ccc(NC(=O)COC(=O)CCC2CCCC2)cc1,-46%,3%,-3%,-4%,1%,4%
O=S(=O)(Nc1ccc(-n2cccc2)cc1)c1ccc(Cl)c(Cl)c1,/,14µM*,-4%,?,-9%,?
O=C(NCc1nc(-c2ccc(C(F)(F)F)cc2)no1)Nc1cc(Cl)cc(Cl)c1,/,16µM*,-5%,?,/,/
CC(=O)NC(=S)Nc1ccc(N2CCOCC2)c(S(=O)(=O)Nc2cc(Cl)ccc2Cl)c1,/,-14%,6%,?,?,0.35µM*

# Compound activity as filed in PubChem.
